The panel holds about 79,000 compounds, 15% with a hit somewhere; the sample as a whole holds those more often. Unmarked numbers belong to inactive results. The source made the active and inactive calls. Rule as the data show it: active = growth inhibition above about 70%; inactive = the rest.
Columns and labels:
[1] = NCI Yeast Anticancer Drug Screen. Data for the rad50 strain (AID 155);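 also: 0% = growth of vehicle-only cultures of the same strain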; conditions: S. cerevisiae rad50 strain growth inhibition, stronger effect = higher value
Method in brief: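 Genetically altered yeast (DNA repair pathway); compound treatment; growth inhibition vs vehicle ctrl.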

[2] = NCI Yeast Anticancer Drug Screen. Data for the mec2-1 strain (AID 157); conditions: S. cerevisiae mec2-1 strain, stronger effect = higher value
Method in brief: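 Mutant yeast (mec2-1) grown with compound; growth inhibition relative to vehicle control reported.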

[3] = NCI Yeast Anticancer Drug Screen. Data for the sgs1 mgt1 strain (AID 161);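 also: 0% = growth of cultures given vehicle only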; conditions: S. cerevisiae sgs1 mgt1 strain, stronger effect = higher value
Method in brief: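 Percent growth inhibition was derived by comparing compound-exposed mutant yeast with vehicle-exposed cultures. The strain carries alterations in DNA damage repair.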

[4] = NCI Yeast Anticancer Drug Screen. Data for the cln2 rad14 strain (AID 165);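 also: 0% = growth equal to vehicle treated cultures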; conditions: S. cerevisiae cln2 rad14 strain, stronger effect = higher value
Method in brief: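 Readout is yeast growth inhibition versus vehicle-treated controls, using a strain with cln2 and rad14 alterations exposed to compound.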

[5] = NCI Yeast Anticancer Drug Screen. Data for the bub3 strain (AID 167); conditions: S. cerevisiae bub3 mutant strain, stronger effect = higher value
Method in brief: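 Yeast carrying a defined mutation is treated with each compound, and growth is compared with that of vehicle-exposed cells to give inhibition.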

[6] = NCI Yeast Anticancer Drug Screen. Data for the mlh1 rad18 strain (AID 175); conditions: S. cerevisiae mlh1 rad18 strain growth inhibition, stronger effect = higher value
Method in brief: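 Genetically defined yeast (DNA repair-deficient) exposed to compounds; growth inhibition determined relative to vehicle.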

[7] = at 5.0 µM (retest, dose inferred, filed as 0.5)
[8] = at 50.0 µM (retest, dose inferred, filed as 5.0)

| Compound | growth inhibition [1, 7] [%] | growth inhibition [1, 8] | growth inhibition ([1]; at 50.0 µM) | growth inhibition [2, 7] [%] | growth inhibition [2, 8] | growth inhibition ([2]; at 50.0 µM) | growth inhibition [3, 7] [%] | growth inhibition [3, 8] | growth inhibition ([3]; at 50.0 µM) | growth inhibition [4, 7] [%] | growth inhibition [4, 8] | growth inhibition ([4]; at 50.0 µM) | growth inhibition [5, 7] [%] | growth inhibition [5, 8] | growth inhibition ([5]; at 50.0 µM) | growth inhibition [6, 7] [%] | growth inhibition [6, 8] | growth inhibition ([6]; at 50.0 µM) |
| --- | --- | --- | --- | --- | --- | --- | --- | --- | --- | --- | --- | --- | --- | --- | --- | --- | --- | --- |
| CN(C)c1nc(Cl)nc2c1ncn2C1OCC(O)C(O)C1O (stereo not given) | -4 | 3% | 10.7% | -8 | 4% | 22% | 9 | 7% | 5.05% | 1 | -6% | 1.25% | -1 | -7% | -5.1% | 11 | 11% | 42.5% |
| C=CC(=O)N1C/C(=C\c2ccccc2)C(=O)/C(=C/c2ccccc2)C1 | 44 | 75% (active) | 73.8% (active) | 37 | 80% (active) | 80.2% (active) | 49 | 90% (active) | 71.7% (active) | 39 | 58% | 48.2% | 40 | 87% (active) | 78.5% (active) | 50 | 94% (active) | 84.7% (active) |
| COc1cccc(C=Nc2ccc(I)cc2)c1O.COc1cccc(C=Nc2ccc(I)cc2)c1O.[Co] | 15 | 56% | 29.4% | 11 | 25% | 11.7% | 12 | 31% | 30.2% | 10 | 19% | 21% | 10 | 9% | 52.1% | 13 | 37% | 19.2% |
| C/C([O-])=C1\Cc2ccccc2C1=O.C/C([O-])=C1\Cc2ccccc2C1=O.CC[O-].CC[O-].[Ti+4] | 25 | 25% | 89% (active) | 17 | 17% | 89.4% (active) | 4 | 4% | 91.5% (active) | 4 | 4% | 81% (active) | 4 | 4% | 88.6% (active) | 20 | 20% | 90.7% (active) |
| CCc1[nH]c2ccccc2c1C(c1c(CC)[nH]c2ccccc12)C1CCCCC1=O (stereo not given) | 1 | 91% (active) | 93.2% (active) | -8 | 97% (active) | 88.8% (active) | -10 | 96% (active) | 92.2% (active) | 0 | 95% (active) | 95.2% (active) | 0 | 95% (active) | 79.8% (active) | -9 | 97% (active) | 95.6% (active) |
| O=C(N/C(=C\c1cc(Cl)ccc1Cl)c1nc2ccc(Cl)cc2[nH]1)c1ccccc1 | 29 | 87% (active) | 93.2% (active) | 17 | 82% (active) | 96.5% (active) | 28 | 81% (active) | 93.8% (active) | 39 | 84% (active) | 91.9% (active) | 31 | 87% (active) | 94.7% (active) | 14 | 81% (active) | 96.5% (active) |
| CCOC(=O)C1(C#N)C(=O)CSC1=Nc1ccccc1Cl (stereo not given) | -7 | -14% | -5.95% | -16 | -11% | -8.75% | -4 | -2% | 25% | 13 | 17% | -9.95% | -14 | -10% | 18.4% | -33 | -54% | -3.4% |
| O=C(c1ccccc1)C(Cl)c1ccccc1 (stereo not given) | 9 | 99% (active) | 91.6% (active) | -12 | 99% (active) | 95.2% (active) | 1 | 97% (active) | 97.5% (active) | 0 | 41% | 44% | 51 | 99% (active) | 94% (active) | 0 | 99% (active) | 95.2% (active) |
| c1ccc(C2=NOC3(c4ccccc4)SC4CCCCC4CN23)cc1 (stereo not given) | 6 | 97% (active) | 90.3% (active) | -22 | 98% (active) | 93.7% (active) | 10 | 97% (active) | 92.4% (active) | 15 | 98% (active) | 90.4% (active) | 25 | 97% (active) | 90.2% (active) | 8 | 98% (active) | 90.1% (active) |
| Cc1nc(Nc2ccc(Cl)cc2)sc1C(=O)NNc1ccc([N+](=O)[O-])cc1[N+](=O)[O-] | 24 | 24% | 88.8% (active) | 9 | 9% | 90.2% (active) | -6 | -6% | 90.5% (active) | 9 | 9% | 89.4% (active) | 10 | 10% | 92.8% (active) | 16 | 16% | 89.8% (active) |

Reference: PubChem BioAssay (NCI)
